FBW7 activator – human FBW7 E3 ligase activation, primary screen | Q969H0 | AlphaScreen FBW7–phospho-cyclin E peptide binding, activator screen | normalized activity (activation), % at 26.1 µM | 0.13% of 650,000 active; in the data active means normalized activity above about 1.9%;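 further: purified mutant Fbw7 with reduced substrate affinity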
MITF inh – inhibitors of human MITF. AlphaScreen MITF homodimerization, bead proximity signal. 0.91% of 650,000 active. inhibition, % at 2.6 µM; in the data active means inhibition above about 50%;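 further: 0% = vehicle wells with protein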
Target sequence (O75030 whole entry, looked up): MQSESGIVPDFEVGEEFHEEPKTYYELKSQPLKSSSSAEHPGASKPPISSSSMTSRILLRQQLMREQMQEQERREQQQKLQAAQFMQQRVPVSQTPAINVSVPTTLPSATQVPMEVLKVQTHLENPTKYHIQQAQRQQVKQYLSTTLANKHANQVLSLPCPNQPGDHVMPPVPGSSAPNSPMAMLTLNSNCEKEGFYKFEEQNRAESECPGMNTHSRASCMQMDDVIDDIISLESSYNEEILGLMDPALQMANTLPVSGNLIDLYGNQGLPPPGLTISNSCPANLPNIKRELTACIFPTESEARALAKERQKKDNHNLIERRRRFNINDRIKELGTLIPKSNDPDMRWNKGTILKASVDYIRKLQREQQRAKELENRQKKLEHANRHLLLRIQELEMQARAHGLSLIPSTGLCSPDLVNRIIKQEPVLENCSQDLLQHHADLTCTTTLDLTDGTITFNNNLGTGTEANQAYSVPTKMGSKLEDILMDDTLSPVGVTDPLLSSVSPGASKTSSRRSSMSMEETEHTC
GPR151 activ – activates the human receptor GPR151. PathHunter beta-arrestin GPR151 cells, luminescence. activation, % at 11.2 µM. 1% of 650,000 active. AID 1508602; in the data active means activation above about 4.9%;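 further: 0% = median of compound wells and 100% = cells with positive control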
TEAD-YAP inh – TEAD-YAP interaction inhibition. HEK-TIYL cells, TEAD-Gal4/YAP UAS-luciferase luminescence. inhibition, % at 9.12 µM. 1.4% of 640,000 active; in the data active means inhibition above about 32%;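 further: 0% = median of test compound wells and 100% = reference inhibitor wells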
The depositor's hits bear a star. Compounds with a hit are over-represented: about 3.5% of the library has one in this group of screens.

SMILES | FBW7 activator | MITF inh | GPR151 activ | TEAD-YAP inh
COc1ccc(CN2C(=O)C3C(C(=O)Nc4cccc(Cl)c4)C4C=CC3(O4)C2C(=O)NC2CCCCC2)cc1 (stereo unspecified) | 0 | 6 | -1 | 3
CCOc1ccc(S(=O)(=O)Nc2cc(C)ccc2OC)cc1 | 1 | 7 | 1 | 53*
Cc1cc(Br)ccc1S(=O)(=O)N1CCOCC1 | 0 | 3 | 0 | -7
CC1=NNC(=O)C1CCc1ccncc1 (stereo unspecified) | 1 | 23 | -1 | 11
COc1ccccc1-n1c(SCC(=O)Nc2ccccc2F)nnc1-c1cccnc1 | 0 | -5 | -1 | 58*
CC[n+]1ccc(/C=C2\C=Cc3ccccc3N2C)cc1 | 0 | 2 | 0 | 85*
CCC(C)Nc1c(-c2ccc(C)c(C)c2)c(=O)c1=O (stereo unspecified) | 0 | -3 | 0 | 52*
Cc1nc2nc(NCc3ccc(F)cc3)nn2c(C)c1Cl | 0 | -13 | 0 | -15
COc1ccc(Cc2nnc(N/N=C/c3cc([N+](=O)[O-])ccc3O)[nH]c2=O)cc1OC | 0 | 115* | 2 | -2
COc1cc(CNc2ccnc3c(-c4cccc(F)c4)cnn23)cc(OC)c1OC | 1.9* | 9 | 1 | 4
O=c1[nH]c(CCl)nc2sc(-c3ccccc3)cc12 | 0 | 5 | -2 | 33*
Cc1occc1-c1nnc(SCC(=O)NCc2ccccc2)n1C | 0 | -4 | 1 | -15
CC(=O)c1cccc(NC(=O)Cc2noc3ccccc23)c1 | 2 | 1 | -1 | -19
CCCC1CC(=O)C(C=Nc2ccc(Br)cc2)=C(O)C1 (stereo unspecified) | 0 | -3 | -1 | -1
COc1ccccc1NC1=C/C(=N/S(=O)(=O)c2ccccc2)c2ccccc2C1=O | -1 | 71* | -1 | 48*
CCCN(C(=O)Cc1c(C(=O)O)n(C)c2ccccc12)c1cccc(Cl)c1 | 0 | 7 | 1 | 6
Cc1ccsc1C(=O)C1CCCN(Cc2ccc(N3CCNC3=O)cc2)C1 (stereo unspecified) | 0 | -19 | 0 | 35*
CCN(CC)CC(O)CN1CCN(c2ccc(OC)cc2)CC1 (stereo unspecified) | 0 | 55* | -1 | 2
O=C1c2ccccc2C(=O)N1c1ccccc1 | 0 | 21 | -2 | 9
CCOc1ccc(NC(=O)C(CC(=O)O)C2CCCO2)cc1 (stereo unspecified) | 0 | -13 | 0 | -5
CCCOCc1cc(CN2CCCCC2)c(O)c2ncccc12 | -1 | 106* | 4 | 71*
CCOc1c(Br)cc(C(=O)NN)cc1OC | 0 | -1 | 1 | 52*
CCCCCN1CCCC1C(=O)Nc1c(C)cc(C)cc1C (stereo unspecified) | 1 | 20 | -1 | -7
O=C(Nc1ccc(Cl)c(-c2nc3ccccc3s2)c1)c1ncn[nH]1 | 0 | 40 | 2 | -18
CC(Cc1cnccn1)NC(=O)CCc1nnc(CCC2CCCCC2)o1 (stereo unspecified) | 0 | 2 | 2 | 4
SMILES | FBW7 activator | MITF inh | GPR151 activ | TEAD-YAP inh
CCOc1ccccc1OCC(=O)Nc1ccc2c(c1)OCO2 | 0 | 4 | 2 | -27
COc1cncc(-c2cncc(-c3ccccc3N(C)C)n2)c1 | 0 | -1 | 1 | 36*
O=C1c2cccc3cccc(c23)N1S(=O)(=O)c1cccs1 | 0 | 12 | 0 | -6
Cc1c(OCc2ccc(F)cc2)ccc2c1oc(=O)c1ccccc12 | 0 | 7 | 4 | 2
Cc1ccc(C(=O)Nc2ccc(Br)cc2)cc1S(N)(=O)=O | 0 | 8 | 0 | -50
Fc1cc(-c2nc(Nc3cccc(Cn4ccnc4)c3)ncc2F)cc(N2CCOCC2)c1 | 0 | -2 | -2 | 94*
O=C(COc1ccccc1Cl)Nc1nccs1 | 0 | 19 | -11 | 91*
CCOc1cc([N+](=O)[O-])cc(/C=N/NC(=O)c2cc(C(C)(C)C)[nH]n2)c1O | 0 | 66* | 0 | 25
CCCNc1nc(Nc2nc3ccccc3n2C)nc2c1ncn2-c1ccccc1 | 0 | -49 | 4 | 55*
O=C(NC1CC1)c1ccc(-c2nc(NCc3nc4ccccc4[nH]3)c3ncn(-c4ccsc4)c3n2)cc1 | 0 | 7 | 3 | 87*
CCc1cc2c(=O)c(Oc3cnn(-c4ccccc4)c3)coc2cc1OCC(=O)OC | 0 | 8 | 0 | 3
COc1cc(OC)cc(C(=O)Nc2nc(-c3ccc(OC)cc3OC)cs2)c1 | 0 | -1 | 1 | -7
CCc1cccc(OCC(=O)Nc2ccccc2C(=O)O)c1 | 1 | 9 | -1 | -27
Cc1ccc(C(=O)Nc2ccc(F)cc2)c(Cl)c1 | 0 | 5 | -3 | 62*
CC1(C)CC(=O)C2=C(C1)N(c1cc(C(F)(F)F)ccc1Cl)C(N)=C(C#N)C2c1ccccc1 (stereo unspecified) | 0 | 16 | 1 | 0
CCc1ccc(OCC(=O)Nc2cccc([N+](=O)[O-])c2)cc1 | 0 | -4 | 0 | -47
CCCCn1c(=O)[nH]c(=O)c2c1nc(-c1ccc(C)c([N+](=O)[O-])c1)n2CC | 0 | 11 | 0 | -11
COc1ccc(C(=O)N2CCN(Cc3c[nH]c4ccccc34)CC2)cc1OC | 0 | 17 | 1 | 9
Cc1ccc(-c2[nH]ncc2CN(C)Cc2c(C)n[nH]c2C)cc1C | 0 | 1 | -2 | 7
O=C(NCc1cccs1)C(=O)NC1CC1 | 0 | 3 | 0 | 2
Cc1ccc(-c2noc(CN3CCN(c4ccccc4)CC3)n2)cc1 | 0 | 9 | -2 | 8
O=C1CCCN1CCCNc1nccc(Nc2ccc(Oc3ccccc3)cc2)n1 | 0 | -7 | 0 | 39*
O=C(O)CCN1C(=O)/C(=C\c2cc3c(cc2Br)OCO3)SC1=S | 0 | -3 | -1 | 2
CC1Cc2ccccc2N1S(=O)(=O)c1ccc(F)cc1F (stereo unspecified) | 0 | -2 | -1 | 4
COc1cc(C)c2c(c1)oc(=O)c1ccccc12 | 2.2* | 22 | 3 | -6
SMILES | FBW7 activator | MITF inh | GPR151 activ | TEAD-YAP inh
c1cn(-c2ccc(Nc3nccc(-c4cncc(N5CCOCC5)c4)n3)cc2)cn1 | 0 | 16 | -1 | 78*
COc1cc(C)c(/C=C2/C(=O)NC(=O)N(Cc3ccco3)C2=O)cc1C | 0 | 52* | 2 | -7
O=C(NCc1ccco1)C(=O)NC1CC1 | 0 | -5 | 0 | 5
COc1ccccc1C(c1ccc(C)o1)c1ccc(C)o1 | 0 | 3 | 4 | -4
O=C1/C(=C/c2cccnc2)CCCC/C1=C\c1cccnc1 | 1 | 13 | -4 | -2
O=C(CSc1ccc(Sc2ccc(SCC(=O)NC3CC3)cc2)cc1)NC1CC1 | 1 | 11 | 1 | 34*
CCOc1cc(C(=O)Nc2ccc(-c3ccn[nH]3)cc2)cc(OCC)c1OCC | 0 | 12 | -1 | 51*

High-throughput results from PubChem BioAssay.
